# From PubChem BioAssay AID743156 (Broad Institute, 2013)
# This is one part of the list. Active and inactive are the calls of the source.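 The calls were made as follows: active = mean inhibition across replicates of at least 20% with every single replicate also at 20% or more; inconclusive = mean inhibition at least 20% but some replicate falls below 20%; inactive = mean inhibition under 20% and not all replicates reach it.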
# Tested on: PglD UDP-4-amino-sugar N-acetyltransferase (Campylobacter jejuni)
# Assay: inhibition of C. jejuni PglD N-acetyltransferase – biochemical, DTNB absorbance, single point, cherry-picked samples, confirmation (AID 743156);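 also: initial rate of CoA release by acetyl transfer from AcCoA to the UDP-4-amino sugar; 0% = median of neutral control wells and 100% = median of positive control wells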
# Details: Purified C. jejuni PglD, DTNB absorbance 412 nm; at 20 µM; active compounds read high
row,Structure (SMILES),inhibition
1,COc1ccc(NC(=O)C2=NNC(=O)CC2)cc1S(=O)(=O)N1CCCCC1,-3.63% (inactive)
2,C=CCOC(=O)C1=C(C)NC(SCC(=O)OCC)=C(C#N)C1c1ccc(C)cc1 (configuration not stated),0.793% (inactive)
3,Cc1ccc(NC(=O)CNCc2ccccn2)cc1S(=O)(=O)N(C)C,-5.07% (inactive)
4,O=C(NCc1ccncc1)C1CCN(C(=O)c2cccc(Cl)c2)CC1,2.21% (inactive)
5,CCCCC(=O)Nc1ccc(C(=O)NCCCn2ccnc2)cc1,-0.586% (inactive)
6,O=C(Nc1ccc(Sc2ccc(Br)cc2)cc1)c1ccco1,11.2% (inactive)
7,CCOc1ccc(OCc2ccc(C(=O)N(C)c3ccccc3)o2)cc1,1.37% (inactive)
8,CC(NC(=O)c1ccc(Cl)cc1)C(=O)N1CCCCC1 (configuration not stated),0.85% (inactive)
9,CC(C)CCNC(=O)c1ccc2c(Cl)c3c(nc2c1)CCC3,2.89% (inactive)
10,Cc1ccc(S(=O)(=O)N2CCC(C(=O)NCC3CCCO3)CC2)cc1 (configuration not stated),-10.7% (inactive)
11,C=CC1=C(C(=O)O)N2C(=O)[C@@H](NC(=O)/C(=N/OCC(=O)O)c3csc(N)n3)[C@H]2SC1,37.4% (active)
12,Cc1ccc(C2=C/C(=C\c3cccnc3)C(=O)O2)cc1,7.97% (inactive)
13,CCCOc1ccc(F)cc1-c1cc(C(=O)Nc2ccc(F)cc2)[nH]n1,3.61% (inactive)
14,CC(=O)Nc1ccc(OC(=O)COc2ccc(Br)cc2)cc1,1.84% (inactive)
15,CSc1ccc(S(=O)(=O)NCc2ccc(Cl)cc2)cc1,3.66% (inactive)
16,O=S1(=O)CC(NCc2ccccc2)C(Nc2ccc(Cl)cc2)C1 (configuration not stated),-7.57% (inactive)
17,CC(C)(C)c1ccc(CN2C(=O)c3ccccc3S2(=O)=O)cc1,2.98% (inactive)
